The structures appear in SMILES notation. Inconclusive results are not listed. Entries that show only a call come without a potency. Calls of active or inactive are those of the source. Calls come from the whole dose curve.

This experiment is described as follows: qHTS assay to identify small molecule agonists of the hypoxia (HIF-1) signaling pathway - cell viability counter screen (AID 1224844). Note: nearly all actives have a fitted effect of over 50% in size. The following applies: HRE-bla ME-180 viability, CellTiter-Glo luminescence, 17 h; series mostly up to 76.8 µM. The text has this:
National Center for Advancing Translational Sciences [NCATS]
NIH Chemical Genomics Center [NCGC]
U.S. Environmental Protection Agency [EPA]
National Institutes of Environmental Health Sciences [NIEHS]
National Toxicology Program [NTP]
U.S. Food and Drug Administration [FDA]
Hypoxia-inducible factor-1 (HIF-1) is the major hypoxia-regulated transcription factor that controls cellular responses to low oxygen concentration. HIF-1 is composed of two subunits: hypoxia responsive HIF-1-alpha and constitutively expressed HIF-1-beta, which is also known as aryl hydrocarbon receptor nuclear translocator. During hypoxic conditions, HIF-1-alpha heterodimerizes with HIF-1-beta and translocates into the nucleus where the HIF-1 complex binds to the hypoxia-response element (HRE) and activates expression of target genes such as VEGF (vascular endothelial growth factor). The HIF-1 pathway is essential to normal growth and development, and is involved in the pathophysiology of cancer, inflammation, and ischemia.
Using a beta-lactamase reporter-gene under control of the hypoxia response element, a cell-based assay [CellSensor(TM) HRE-bla ME-180 from Life Technologies, Carlsbad, CA] was used to measure hypoxia-induced signaling. Tox21 10K library compounds were measured for their ability to induce the reporter gene activity. The cytotoxicity of the Tox21 compound library against HRE-bla ME-180 cell line was tested in parallel by measuring cell viability using CellTiter-Glo assay (Promega, Madison, WI) in the same assay wells.
Tox21 Assay Protocol Summary:
HRE-bla ME-180 cells were dispensed at 2,000 cells per well in 6 uL of assay medium containing 0.5% dialyzed FBS into black wall/clear-bottom 1536-well plates using a Multidrop Combi (Thermo Scientific, Waltham, MA) dispenser. After the assay plates were incubated at 37C and 5% CO2 for 5 hrs, 23 nL of compounds dissolved in DMSO, positive controls or DMSO only was transferred to each well of the assay plate using a Pintool station (Kalypsys, San Diego, CA). The assay plates were incubated at 37C and 5% CO2 for 17 hrs. One uL of LiveBLAzerTM B/G FRET substrate (CCF4-AM) (Life Technologies) was added to each well using a Flying Reagent Dispenser (FRD, Aurora Discovery, San Diego, CA). After 2 hr incubation at room temperature, fluorescence intensity (405 nm excitation, 460 nm and 530 nm emissions) was measured using an Envision plate reader (PerkinElmer, Shelton, CT). For cytotoxicity, 4 ul/well of CellTiter-Glo reagent was added into the assay plates using an FRD. After 30 min incubation at room temperature, the luminescence intensity was measured using a ViewLux plate reader (PerkinElmer).
In the case of `Cc1cc(SC2=C(O)C[C@@](CCc3ccc(N)cc3)(C(C)C)OC2=O)c(C(C)(C)C)cc1CO`, the Potency entry is “inactive”.

Consider `CC(C)(C)N`, for which the Potency entry is “inactive”.

Turning to `C1=COCCC1`, the Potency entry is “inactive”.

Consider `C[C@@H](O)[C@H]1C(=O)N2C(C(=O)O)=C(S[C@@H]3CN[C@H](CNS(N)(=O)=O)C3)[C@H](C)[C@H]12`, for which the Potency result was “inactive”.

Turning to `CC(CC(C#N)(c1ccccc1)C(C)C)N(C)C` (stereo not given), the Potency result was “inactive”.

Take `Cc1c(-c2cccnc2)c2ccccc2n1CCCCC(=O)O`: the Potency entry is “inactive”.

`SCCOCCOCCS`: the Potency entry was “inactive”.

With `CC(Cc1ccccc1)(NC(=O)CN)c1ccccc1` (stereo not given), the Potency result is “inactive”.

As for `CCCc1nc(C)c2c(=O)[nH]c(-c3cc(S(=O)(=O)N4CCN(CC)CC4)ccc3OCC)nn12`, the Potency entry is “inactive”.

On to `CCC(=O)O[C@@H]1C[C@H]2CC[C@]1(C)C2(C)C`, for which the Potency entry is “inactive”.

Take `CC(=O)Nc1ccn(C2COC(COC(=O)c3ccccc3)O2)c(=O)n1` (stereo not given): the Potency result is “inactive”.

`CC(COc1ccccc1)NC(C)C(O)c1ccc(O)cc1` (stereo not given): the Potency result was “inactive”.

As to `OCCOc1cccc(OCCO)c1`, the Potency result is “inactive”.

Take `CO[C@@H]1[C@@H](O[C@@H]2O[C@H](C)[C@@H](O[C@H]3C[C@@](C)(O)[C@@H](O)[C@H](C)O3)[C@H](N(C)C)[C@H]2O)[C@@H](CC=O)C[C@@H](C)[C@@H](O[C@@H]2CC[C@H](N(C)C)[C@@H](C)O2)/C=C/C=C/C[C@@H](C)OC(=O)C[C@H]1OC(C)=O`: the Potency result is “inactive”.

As for `CC(O)CN` (stereo not given), the Potency entry is “inactive”.

For `CC(C)Cc1nccs1`, the Potency result is “inactive”.

Consider `COC(=O)c1cc(Cl)ccc1[N+](=O)[O-]`, for which the Potency result was “inactive”.

With `CCCC1CCCC(=O)O1` (stereo not given), the Potency result is “inactive”.

For `CCc1c(C)[nH]c2c1C(=O)C(CN1CCOCC1)CC2` (stereo not given), the Potency entry was “inactive”.

Take `CCOc1ccc(NC(C)=O)cc1N`: the Potency entry was “inactive”.

As for `CCOc1ccccc1O`, the Potency entry was “inactive”.

Consider `CCOC(=O)CC(O)(CC(=O)OCC)C(=O)OCC`, for which the Potency entry is “inactive”.

For the molecule `CCC(C)C1N=C(C)C(C)S1` (stereo not given), the Potency result is “inactive”.

Consider `C[C@H](CN1CCCC1)C(=O)c1ccc(C(F)(F)F)cc1`, for which the Potency entry was “inactive”.

For `CC(=O)Oc1cccc2c1C(=O)c1c(OC(C)=O)cc(C(=O)O)cc1C2=O`, the Potency entry was “inactive”.

Take `C=CC(C)(O)CC/C=C(/C)CCC=C(C)C` (stereo not given): the Potency entry is “inactive”.

Regarding `COc1ccc(CN(CCN(C)C)c2ncccn2)cc1`, the Potency entry is “inactive”.

Turning to `Cc1ccc(NC(=O)c2ccc(CN3CCN(C)CC3)cc2)cc1Nc1nccc(-c2cccnc2)n1`, the Potency result was “inactive”.

Take `O=C(O)COCC(=O)O`: the Potency entry is “inactive”.

Consider `C=CC(C)CCC=C(C)C` (stereo not given), for which the Potency result was “inactive”.

As for `CCOCCn1c(N2CCCN(C)CC2)nc2ccccc21`, the Potency result was “inactive”.

Consider `O=C(O)CCc1nc2ccccc2[nH]1`, for which the Potency result was “inactive”.

For the molecule `C=CC(=O)NC(C)(C)C`, the Potency entry is “inactive”.

With `FC1(F)C(F)(F)C(F)(F)C2(F)C(F)(C1(F)F)C(F)(F)C(F)(F)C1(F)C(F)(F)C(F)(F)C(F)(F)C(F)(F)C12F` (stereo not given), the Potency entry was “inactive”.

Turning to `O=C(N[C@@H](Cc1ccccc1)[C@@H](O)C(=O)N1C[C@@H](O)[C@@H](O)C1)c1cc2cc(Cl)ccc2[nH]1`, the Potency result was “inactive”.

Turning to `C/C(=C(\CCO)SS/C(CCO)=C(\C)N(C=O)Cc1cnc(C)nc1N)N(C=O)Cc1cnc(C)nc1N`, the Potency entry was “inactive”.

On to `CCCCCCCCCCCCSCCOCCO`, for which the Potency entry was “inactive”.

On to `C/C(=C\C(C)CC(C)CC(C)C)C1CC(=O)OC1=O` (stereo not given), for which the Potency entry was “inactive”.

On to `CC1(C)C(=O)NC(=O)N1CO`, for which the Potency result was “inactive”.

For `N#C[C@@H]1CC(F)(F)CN1C(=O)CNC1CC2CCC(C1)N2c1ncccn1` (stereo not given in full), the Potency result was “inactive”.

The record behind these values is PubChem BioAssay (Tox21).
